Source: PubChem BioAssay (NCATS)
Records with an inconclusive call do not appear. A number with no mark means an inactive call. Activity calls are given as the source filed them. Calls follow the shape of the full dose curve.

Test: Cell Viability - MRC5 (AID 434);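 also: potency reflects cytotoxicity seen as loss of intracellular ATP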
Settings: MRC5 lung fibroblast viability, qHTS
Excerpt: NIH Chemical Genomics Center [NCGC]
NIH Molecular Libraries Screening Centers Network [MLSCN]
National Institutes of Environmental Health Sciences [NIEHS]
National Toxicology Program [NTP]
We have developed a 1536-well cell-based assay for quantitative high throughput screening (qHTS) against a number of cell lines to determine in vitro cytotoxicity of small molecules. This particular assay uses the MRC5 cell line which is derived from normal human lung fibroblasts.
NCGC Assay Protocol Summary:
The CellTiter-Glo luminescent cell viability assay (Promega) is a homogeneous method to measure the number of viable cells in culture. The end point readout of this assay is based on quantitation of intracellular ATP, an indicator of metabolic activity, using the luciferase reaction. Luciferase catalyzes the oxidation of beetle Luciferin to oxyluciferin and light in the presence of ATP. The luminescent signal is proportional to amount of ATP present.
Using the CellTiter-Glo luminescent cell viability assay, the amount of cellular ATP was measured in the MRC5 cell line with complete culture medium following compound treatment for 40 hours. The assay was performed in opaque white Kalypsys 1536-well plates. In the screen, tamoxifen and doxorubicin were used as positive controls. Library compounds were measured for their ability to cause acute toxicity in the cell line, as reflected by a decrease in intracellular ATP levels, in a concentration-dependent manner. Data were normalized to the controls for basal activity (DMSO only) and 100% inhibition (100 uM tamoxifen). AC50 values were determined from concentration-response data modeled with the standard Hill equation.
qHTS protocol for CellTiter Glo MRC5 cellular assay
[Step] [Parameter] [Value] [Description]
1. Reagent; 5 uL; 1500 MRC5 cells/well
2. Time; 5 hr; 37 °C incubation
4. Controls; 23 nL; Tamoxifen 0.34 uM to 100 uM & Doxorubicin 0.02 nM to 100 uM
5. Time; 40 hr; 37 °C incubation
6. Reagent; 5 uL; CellTiter Glo reagent
7. Time; 20 min; Room Temperature
8. Detection; Luminescence; Viewlux plate reader
Keywords: cell viability, cytotoxicity, MRC5 cell line, luminescence, NTPHTS, NTPHTS_NCGC, NIEHS, EPA, DSSTox, MLSMR, MLSCN, NIH Roadmap, qHTS, NCGC
Potency is read from the fitted curve at half-maximal effect.

| Compound | Potency |
| --- | --- |
| CCCCCCCCCCCCCC(=O)O | > 92 µM |
| O=C(O)c1ccccc1C(c1ccc(O)cc1)c1ccc(O)cc1 | > 92 µM |
| C[C@H](CCC(=O)O)[C@H]1CC[C@H]2[C@@H]3CC[C@@H]4C[C@H](O)CC[C@]4(C)[C@H]3CC[C@]12C | > 92 µM |
| Clc1cc(Cl)c(Cl)cc1Cl | > 92 µM |
| c1ccc2c(c1)[nH]c1ccccc12 | > 92 µM |
| COc1cc(/C=C/c2ccccc2)oc(=O)c1 | > 92 µM |
| S=C1NC=NC2N=CNC12 (stereo not given) | > 92 µM |
| O=S(=O)(O)c1ccccc1 | > 92 µM |
| C=CCc1ccc(OC)c(OC)c1 | > 92 µM |
| O=C1c2ccccc2C(=O)C1c1ccc2ccccc2n1 | 30.1 µM (active) |
| COc1ccc(/C=C/c2cc(OC)cc(=O)o2)cc1 | > 92 µM |
| COC(=O)c1ccc(C)cc1 | > 92 µM |
| CC1=C2[C@H](/C=C(\C)C(=O)O)CC[C@@H](C)[C@H]2CC1 | > 92 µM |
| c1ccccc1 | > 92 µM |
| O=C(O)CC(C(=O)O)C(CC(=O)O)C(=O)O (stereo not given) | > 92 µM |
| O=[N+]([O-])c1cccc(Cl)c1Cl | > 92 µM |
| COC(=O)CCCCC(=O)OC | > 92 µM |
| CC1(C)CC(N=C=O)CC(C)(CN=C=O)C1 (stereo not given) | > 92 µM |
| O=C(O)c1ccccc1 | > 92 µM |
| O=C1CCc2ccccc2O1 | > 92 µM |

| Compound | Potency |
| --- | --- |
| COc1c2ccoc2cc2oc(=O)ccc12 | > 92 µM |
| Nc1ccc(S(=O)(=O)O)cc1 | > 92 µM |
| COc1ccc2nc(N)sc2c1 | > 92 µM |
| CC(=O)OC/C=C(\C)CCC=C(C)C | > 92 µM |
| ClCCCl | > 92 µM |
| Cc1ccccc1C | > 92 µM |
| CC12CCC(CC1=O)C2(C)C (stereo not given) | > 92 µM |
| C/C=C\c1ccc(OC)cc1 | > 92 µM |
| CCCCC(CC)CN (stereo not given) | > 92 µM |
| C=CCOC(=O)c1ccccc1C(=O)OCC=C | > 92 µM |
| Cc1ccc(N)c([N+](=O)[O-])c1 | > 92 µM |
| CCC(O)OC(O)CC (stereo not given) | > 92 µM |
| COC(=O)c1ccc(C=O)cc1 | > 92 µM |
| CCCN(CCC)C(=O)SCC | > 92 µM |
| Cc1ccc([N+](=O)[O-])cc1N | > 92 µM |
| NC1=NC(S)C2N=CN=C2N1 (stereo not given) | > 92 µM |
| CCCCCCCCCCCC(=O)O | > 92 µM |
| O=NO | > 92 µM |
| CCCCCCCCCCCCCCC1CO1 (stereo not given) | > 92 µM |
| CC(C)=CCCC(C)CCO (stereo not given) | > 92 µM |
